From PubChem
NPR1 antag: Natriuretic polypeptide receptor (hNpr1) antagonism - Primary qHTS; AID 1347048, 2019; hit rate 1.6% among 76,000; HEK293 hNpr1 GloSensor cGMP, ANP-stimulated luminescence; Potency, µM (titrated, usually from 46.3 µM), inactives show top-dose activity change, negative = inhibition, hits mostly inhibitors; Atrial natriuretic peptide receptor 1 (Homo sapiens), P16066; calls by dose curve; also: % is scaled to controls: 0 for no effect and ±100 for the full control effect; nearly all actives have a fitted effect of over 60% in size
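Compound pre-incubated 30 min at room temperature on GloSensor-loaded HEK293 cells stably carrying hNpr1 and the pGS-40F cGMP biosensor. Stimulation uses hNppA at 0.1 nM final; luminescence is taken at baseline and 20 min post-agonist.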
3T3 cytotox: Cytotoxic Profiling in NIH 3T3 Cell Line of Diverse Libraries Using Quantitative High-Throughput Screening; hit rate 4.3% among 94,000; NIH 3T3 viability, CellTiter-Glo ATP luminescence, 48-72 h; AID 1345082, 2018; Potency, µM (top dose mostly 96.7 µM), for the others: at the highest dose activity change, negative = cytotoxicity, most hits filed as inhibitors; also: % is scaled to controls: 0 for no effect and ±100 for the full control effect; nearly all actives have a fitted effect of over 55% in size
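ATP-dependent luminescence (CellTiter-Glo) served as the viability signal for NIH 3T3 cells treated with compound for 48 or 72 hr at 37 °C.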
FLuc inh: Firefly luciferase inhibition profiling of diverse chemical library using quantitative high-throughput screening; purified P. pyralis luciferase, luminescence, biochemical; Potency, µM (doses to about 115 µM), actives largely listed as inhibitors; hit rate 2.5% among 76,000; also: % is scaled to controls: 0 for no effect and ±100 for the full control effect; nearly all actives have a fitted effect of over 65% in size
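Luminescence read by CCD imager after adding enzyme (10nM final) to wells holding compound, titrated in qHTS. Substrates 10uM each D-luciferin and ATP; buffer 50mM Tris acetate pH 7.5, 10mM Mg acetate, Tween-20, BSA.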
HEK293 tox: Cytotoxic Profiling in HEK 293 Cell Line of Diverse Libraries Using Quantitative High-Throughput Screening | AID 1345083, 2018 | hit rate 6.6% among 94,000 | HEK 293 viability, ATP luminescence (CellTiter-Glo), 48-72 h | Potency, µM (titrated, usually from 115 µM), for the others: top-dose activity change, negative = cytotoxicity, usual class: inhibitors; also: % is scaled to controls: 0 for no effect and ±100 for the full control effect; nearly all actives have a fitted effect of over 60% in size
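Read-out: CellTiter-Glo ATP luminescence. Cells: HEK 293, 250 cells/well. Exposure: 48 or 72 hr, 37 degree Celsius.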
NPR1 antag cnf: Natriuretic polypeptide receptor (hNpr1) antagonism - Confirmation | shares compounds with NPR1 antag | HEK293 hNpr1 cGMP GloSensor luminescence, ANP-stimulated | Potency, µM (doses to about 57.6 µM), for the others: at the highest dose activity change, negative = inhibition, most hits filed as inhibitors | hit rate 76% among 1,400; calls by dose curve; also: nearly all actives have a fitted effect of over 70% in size
Npr2 selectivity: Natriuretic polypeptide receptor (hNpr2) antagonism - Subtype selectivity assay; Potency, µM (top dose mostly 57.6 µM), inactives show top-dose activity change, negative = inhibition, actives largely listed as inhibitors; HEK293 hNpr2 GloSensor cGMP luminescence, CNP-stimulated; shares compounds with NPR1 antag; hit rate 67% among 1,400; AID 1347046, 2019; calls by dose curve; also: nearly all actives have a fitted effect of over 70% in size
Target sequence (P20594 whole entry, looked up): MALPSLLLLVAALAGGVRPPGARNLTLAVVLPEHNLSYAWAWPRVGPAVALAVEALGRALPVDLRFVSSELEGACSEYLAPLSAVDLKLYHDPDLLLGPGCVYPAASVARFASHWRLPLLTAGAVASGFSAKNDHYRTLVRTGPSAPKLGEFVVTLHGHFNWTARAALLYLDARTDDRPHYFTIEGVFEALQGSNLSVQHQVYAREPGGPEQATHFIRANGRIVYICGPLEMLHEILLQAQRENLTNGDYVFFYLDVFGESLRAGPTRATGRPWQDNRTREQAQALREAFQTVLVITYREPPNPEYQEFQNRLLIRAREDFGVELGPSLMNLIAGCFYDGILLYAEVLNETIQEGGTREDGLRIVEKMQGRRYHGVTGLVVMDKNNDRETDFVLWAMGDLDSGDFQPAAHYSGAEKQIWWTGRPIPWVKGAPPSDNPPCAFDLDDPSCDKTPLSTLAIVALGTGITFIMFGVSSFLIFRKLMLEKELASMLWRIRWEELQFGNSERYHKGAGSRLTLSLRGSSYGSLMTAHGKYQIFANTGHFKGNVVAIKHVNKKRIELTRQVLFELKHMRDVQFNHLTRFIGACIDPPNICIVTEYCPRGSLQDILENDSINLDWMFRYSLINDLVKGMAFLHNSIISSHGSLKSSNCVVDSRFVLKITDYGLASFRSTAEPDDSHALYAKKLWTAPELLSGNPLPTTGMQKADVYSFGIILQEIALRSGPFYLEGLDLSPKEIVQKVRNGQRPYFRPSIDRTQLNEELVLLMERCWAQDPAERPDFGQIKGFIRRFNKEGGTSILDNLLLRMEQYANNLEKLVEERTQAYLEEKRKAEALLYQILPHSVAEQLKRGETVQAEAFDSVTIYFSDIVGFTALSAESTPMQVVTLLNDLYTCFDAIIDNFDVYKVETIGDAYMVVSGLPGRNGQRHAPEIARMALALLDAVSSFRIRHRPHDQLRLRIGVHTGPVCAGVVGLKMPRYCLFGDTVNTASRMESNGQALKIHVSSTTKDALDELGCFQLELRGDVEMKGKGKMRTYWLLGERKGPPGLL
FLuc inh counter: Natriuretic polypeptide receptor (hNpr1) antagonism - Confirmation firefly luciferase (FLuc) inhibition counterscreen. purified FLuc enzyme, luminescence, Km substrate. AID 1347047, 2019. Potency, µM (doses to about 57.6 µM), inactives show at the highest dose activity change, negative = inhibition, most hits filed as inhibitors. hit rate 0.7% among 1,400. shares compounds with NPR1 antag; also: 0% is about no effect
GloSensor ctrl: Natriuretic polypeptide receptor (hNpr1) antagonism - Counterscreen GloSensor control cell line. hit rate 69% among 1,400. AID 1347051, 2019. shares compounds with NPR1 antag. Potency, µM (highest dose often 57.6 µM), for inactives: top-dose activity change, negative = inhibition, most hits filed as inhibitors. HEK293 GloSensor cGMP, SNP-stimulated, luminescence; calls by dose curve; also: % is scaled to controls: 0 for no effect and ±100 for the full control effect; nearly all actives have a fitted effect of over 70% in size
* marks the source's active call; other numbers are inactive results; i = inactive; ? = inconclusive; . = no result shown; [ ] = another dose, or the depositor's remark. Sampled rows, rich in hits. Any-hit rate of the full collection: about 11%. Unless noted, calls follow the shape of the dose curve; as a rule, active = well fitted curve in the direction sought with a large enough effect; inconclusive = small, poorly fitted or top-dose-only effect, or another doubt; inactive = no such curve, though single readings can be large; an effect the other way counts as inactive or inconclusive. Potency is read from the fitted curve at half-maximal effect.

SMILES | NPR1 antag | 3T3 cytotox | FLuc inh | HEK293 tox | NPR1 antag cnf | Npr2 selectivity | FLuc inh counter | GloSensor ctrl
O=C(NCc1ccccc1)c1csc(N2CCN(c3ccc(Cl)cc3)CC2)n1 | 11µM* | -12% | i | ? | 22µM* | 22µM* | 0% | 22µM*
Cc1ccc(C2(C(=O)NC(C)c3cnc(-c4ccncc4)nc3C)CC2)cc1 (stereo unspecified) | ? | ? | i | ? | ? | ? | 3% | -6%
COc1ccccc1-c1ncc(CNc2cc(C3CC(O)C3)ncn2)s1 (stereo unspecified) | 7.1µM* | -64% | i | 32µM* | 8.6µM* | 12µM* | -27% | 6.9µM*
Cc1nn2c(c1-c1ccccc1OCc1ccccc1)N(C(=O)CN1CCOCC1)CCC2 | -19% | ? | i | -5% | . | . | . | .
Cc1ncsc1C(=O)N1CCNc2cnc(Nc3cccc(F)c3)nc2C1 | 14µM* | ? | i | ? | 13µM* | 18µM* | -1%[86.2 µM] | 11µM*
O=C(Nc1ccc(Cl)cc1)c1nc2c(o1)CCN(Cc1ccccc1)CC2 | 4µM* | ? | i | ? | 11µM* | 9.9µM* | ? | 7.9µM*
COc1ccc(C(=O)N2CCCN(c3cc(-c4ccccc4)[nH]n3)CC2)c(C)c1 | 11µM* | ? | i | ? | 17µM* | 19µM* | 1% | 17µM*
COc1ccc(C2Cn3nnc(C(=O)N4CCN(C(=O)c5cc(F)ccc5F)CC4)c3CO2)cc1 (stereo unspecified) | ? | -27% | i | ? | 19µM* | 19µM* | 4% | 19µM*
COC(=O)c1cccc(C(=O)N2CCC(Cc3nc(-c4ccc(OC)cc4)no3)CC2)c1 | 6.3µM* | ? | i | 56µM* | 6.9µM* | 8.6µM* | -7% | 5.4µM*
O=C(NC1CC1)c1cc(-c2ccccc2F)cc2c1OCCN2Cc1cccnc1 | -29%[70.6 µM] | 89µM* | i | 100µM* | ? | ? | 2%[86.2 µM] | 8%[86.2 µM]
COc1ccc(NC(=O)N2CCCC(c3noc(COc4ccccc4)n3)C2)c(C)c1 (stereo unspecified) | ? | -52% | i | ? | 24µM* | ? | 0% | 22µM*
CN(Cc1cccnc1)c1ccc2ncc(Nc3cc(F)cc(N4CCOCC4)c3)n2n1 | ? | 28µM* | i | ? | 35µM* | ? | -11%[86.2 µM] | ?
Clc1cnccc1CN1CCNc2cnc(-c3ccccc3)cc2C1 | 28µM* | ? | i | ? | 31µM* | 35µM* | -1%[86.2 µM] | 31µM*
Cc1ccc(-c2cccc(CN3CCCC(N[S+](=O)([O-])c4ccccc4)C3)c2)cc1Cl (stereo unspecified) | . | -23% | . | -14% | . | . | . | .
COc1ccc(CNC(=O)c2ccc(Cn3ccn4nc5c(c4c3=O)CCCC5)cc2)cc1OC | 11µM* | ? | i | 22µM* | 27µM* | 24µM* | 0% | 24µM*
COc1ccc(-c2ccc3c(n2)CN(CCOc2ccccc2)C(=O)CO3)cc1 | ? | ? | i | ? | . | . | . | .
CC(=O)NC1(C)CCCN(Cc2cccc(-c3c(C)noc3C)c2)C1 (stereo unspecified) | 4%[70.6 µM] | ? | i | -20%[172 µM] | . | . | . | .
COCCc1noc(-c2ccccc2OC2CN(S(=O)(=O)C(C)C)C2)n1 | 3% | 5% | i | 11% | . | . | . | .
CCn1ccnc1CN1CCCC(CO)(Cc2cccc(Cl)c2)C1 (stereo unspecified) | -16% | ? | i | ? | . | . | . | .
O=C(Cc1ccccn1)NC1CCCN(Cc2ccc(-c3cncnc3)cc2)C1 (stereo unspecified) | . | -12% | . | -30% | . | . | . | .
Cc1cc(C(=O)NC(C)c2cnc(N3CCCCCCC3)nc2C)n[nH]1 (stereo unspecified) | 10µM* | ? | i | ? | 22µM* | 24µM* | 0% | 22µM*
CN1CC(C(=O)NC2Cc3ccccc3C2)NC1=O (stereo unspecified) | . | -5%[138 µM] | . | -22%[172 µM] | . | . | . | .
O=C(Cc1cccc(F)c1)NCCn1ccn2nc(-c3ccc(F)cc3)cc2c1=O | -16% | -22% | ? | ? | . | . | . | .
CCOC(=O)C1(Cc2cccc(OC)c2)CCNCC1 | 7% | -6% | ? | ? | . | . | . | .
O[C@H]1CC[C@@H](Cc2cc(-c3ccc(F)cc3)on2)O[C@@H]1CNC1CCNCC1 | -23%[70.6 µM] | -29%[174 µM] | i | -24%[172 µM] | . | . | . | .
SMILES | NPR1 antag | 3T3 cytotox | FLuc inh | HEK293 tox | NPR1 antag cnf | Npr2 selectivity | FLuc inh counter | GloSensor ctrl
COc1ccc(S(=O)(=O)NC[C@H]2COCc3nc4cc(C)ccc4n32)cc1 | 16µM* | ? | i | ? | 31µM* | 31µM* | 3%[86.2 µM] | 22µM*
Cc1ccc(CNC(=O)N2CCC(c3noc(-c4ccccc4)n3)C2)cc1 (stereo unspecified) | 18µM* | ? | i | 40µM* | ? | 24µM* | 0% | 24µM*
O=C(NCCc1ccccc1)C1CCc2ncc(-c3ccsc3)n2C1 (stereo unspecified) | ? | ? | i | ? | ? | -25% | 3% | -29%
Cn1ncc2c(C(=O)NCc3ccccc3F)cc(-c3ccc(C(F)(F)F)cc3)nc21 | . | -35% | . | ? | . | . | . | .
COc1ccccc1CN1CCCn2nc(C)c(-c3ccccc3C(N)=O)c21 | 14µM* | ? | i | 22µM* | 13µM* | 31µM* | 1%[86.2 µM] | 9.9µM*
CC1=C[C@@H](CNS(C)(=O)=O)[C@H](C(C)C)C[C@H]1Cc1nc2ccccc2n1C | 28µM* | ? | i | ? | 35µM* | 28µM* | 0%[86.2 µM] | 31µM*
COc1ccc(CC(=O)Nc2ccc([C@@H](O)[C@H]3COCC(=O)N3Cc3ccc(C(F)(F)F)cc3)cc2)cc1 | -25% | ? | i | 32µM* | ? | -18% | -1% | -26%
O=c1n(-c2ccncc2)nc2n1CCN(Cc1ccc(F)cc1)C2 | ? | ? | i | ? | . | . | . | .
